Screening data (PubChem BioAssay)
Most compounds without a hit are left out; they make up all but 17% or so of the library.
ClpP mod: qHTS Assay for Activators of ClpP | purified B. subtilis ClpP, FRET peptide cleavage, 20 min | Potency, µM (top dose mostly 57.5 µM) | hit rate 1.9% among 340,000; active means well fitted falling curve with a large enough effect; inconclusive means small, poorly fitted or top-dose-only effect; inactive means no such curve, though single readings can be large or run the other way; further: the source files actives as falling curves though it sought activators and does not explain the sign; nearly all actives have a fitted effect of over 65% in size
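FRET quenching reversal measured ClpP activation: 10 microg/mL B. subtilis ClpP at pH 8 with the FRET-FV decapeptide, read at 430 nm after 320 nm excitation. The 20-min minus 0-min signal was scaled between DMSO/no-enzyme wells and ADEP (5.8 microM final).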
TDP1 inh: blocks human tyrosyl-DNA phosphodiesterase 1. Q9NUW8. recombinant TDP1, AlphaScreen DNA substrate cleavage. Potency, µM (titrated, usually from 130 µM), hits mostly inhibitors. hit rate 0.28% among 350,000; further: nearly all actives have a fitted effect of over 40% in size
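Here, a 5' biotin and 3' phosphotyrosine-FITC DNA oligonucleotide reports Tdp1 activity: intact substrate bridges AlphaScreen beads, while cleavage leaves a 3' phosphate and drops signal. All incubations at room temperature.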
TDP1 cell noCPT: qHTS for Inhibitors of human tyrosyl-DNA phosphodiesterase 1 (TDP1): qHTS in cells in absence of CPT | Potency, µM (highest dose often 46.2 µM), usual class: inhibitors | AID 686978, 2013 | DT40 Tdp1-/- hTDP1 cells, no CPT, ATP luminescence, 48 h | hit rate 15% among 420,000; further: nearly all actives have a fitted effect of over 55% in size
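No-CPT arm: Tdp1-/-;hTDP1 DT40 cells (400/well) plus compounds, incubated ≥48 hr at 37 °C. Readout CellTiter-Glo luminescence.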
TDP1 cell CPT: DT40-hTDP1 cell growth loss with CPT; chicken DT40 Tdp1-/-;hTDP1 cells + 20 nM CPT, ATP luminescence, 48 h; Potency, µM (series often up to 46.2 µM), most hits filed as inhibitors; hit rate 12% among 420,000; AID 686979; further: nearly all actives have a fitted effect of over 55% in size
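Chicken DT40 Tdp1-/- cells stably complemented with human TDP1 were seeded at 400 cells/well in medium containing 20 nM camptothecin, exposed to pin-transferred compounds, and grown at 37 °C for at least 48 hr. Viability was read as ATP luminescence.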
Each line names hits and unclear results; the compound was inactive in the other large screens. Unless noted, the call rests on the fitted dose curve; in most records, active means well fitted curve in the direction sought with a large enough effect; inconclusive means small, poorly fitted or top-dose-only effect, or another doubt; inactive means no such curve, though single readings can be large; an effect the other way counts as inactive or inconclusive.

O=S(=O)(O)c1ccc(O)cc1	none (no result: ClpP mod)
Cc1cc(-n2c(C)cc(C(=O)CSc3ccc4c(c3)OCCO4)c2C)no1	TDP1 cell noCPT 26µM, TDP1 cell CPT inconclusive
Cc1c(O)c(O)cc2c1oc1c3ccccc3oc(=O)c21	none (no result: ClpP mod, TDP1 cell noCPT, TDP1 cell CPT)
S=c1[nH]cnc2scc(-c3ccc(Br)cc3)c12	TDP1 cell noCPT 5.8µM, TDP1 cell CPT inconclusive (no result: ClpP mod)
CCC(Sc1nc2nccnc2c(=O)n1Cc1ccc(OC)cc1)C(=O)NC1CCCCC1 (stereo not drawn)	none
CCCOC(=O)c1ccc(NC(=O)Cn2nnc3sc4c(c3c2=O)CCC(C(C)(C)C)C4)cc1 (stereo not drawn)	TDP1 cell noCPT 8.2µM, TDP1 cell CPT 18.4µM
COC(=O)c1cc(Cl)c(NC(=O)c2ccc(C(C)(C)C)cc2)cc1OC	TDP1 cell noCPT 18.4µM, TDP1 cell CPT 25.9µM
CCC1=C2CC[C@H]3C(=O)N(CC)C(=O)[C@H]3[C@H]2[C@@]2(Cc3ccccc3)C(=O)N(CC3CC3)C(=O)N2C1=O	none (no result: ClpP mod, TDP1 cell noCPT, TDP1 cell CPT)
CCC(=O)Oc1ccc2c(C)cc(=O)oc2c1C	TDP1 cell noCPT 6.51µM, TDP1 cell CPT inconclusive
COc1ccccc1C(=O)N(Cc1sccc1C)C1CCS(=O)(=O)C1 (stereo not drawn)	none
COc1ccc(S(=O)(=O)N(CCc2ccccc2)CC(=O)NCc2ccc(C)cc2)cc1	TDP1 cell noCPT 21µM, TDP1 cell CPT inconclusive
CC(=O)c1ccc(S(=O)(=O)N2CCN(c3ccnc4cc(Cl)ccc34)CC2)cc1	TDP1 cell noCPT 7.3µM, TDP1 cell CPT 8.2µM (no result: TDP1 inh)
CC(=O)[C@]1(O)CCC2C3CC(C)C4=CC(=O)C=CC4(C)[C@@]3(F)C(O)C[C@]21C (stereo partly drawn)	none (no result: ClpP mod)
O=C(CO/N=C\c1ccccc1)Nc1ccccc1C(=O)N1CCOCC1	TDP1 cell noCPT inconclusive, TDP1 cell CPT inconclusive
Cc1ccccc1CSc1nc2n(n1)C(c1cccs1)C1=C(CCCC1=O)N2 (stereo not drawn)	ClpP mod 22.4µM, TDP1 cell noCPT 18.4µM, TDP1 cell CPT 20.6µM
Cc1ccc(-c2nn(-c3ccccc3)cc2C(=O)NCC(c2cccs2)N2CCOCC2)cc1 (stereo not drawn)	TDP1 cell noCPT inconclusive, TDP1 cell CPT inconclusive (no result: TDP1 inh)
CC(=O)N1CCN(S(=O)(=O)c2cccc(C(=O)NCc3ccc(F)cc3)c2)CC1	TDP1 cell noCPT inconclusive (no result: ClpP mod)
COc1cccc(CNC(=O)c2cc3c(c(-c4cccc(-c5cccc(C#N)c5)c4)n2)[C@H](CCO)N(S(=O)C(C)(C)C)C3)c1 (stereo partly drawn)	TDP1 cell noCPT 15µM, TDP1 cell CPT inconclusive (no result: TDP1 inh)
C=CCN=C1S/C(=C\c2ccc(N(C)C)cc2)C(=O)N1CC=C	TDP1 cell noCPT inconclusive, TDP1 cell CPT inconclusive (no result: ClpP mod)
Cn1c(=O)c(-c2ccccc2)nc2cnc(Nc3ccccc3)nc21	none (no result: ClpP mod, TDP1 inh)
CCCN1CCN(c2nnc(-n3cccc3C(=O)Nc3ccccc3C(F)(F)F)s2)CC1	TDP1 cell noCPT 21µM, TDP1 cell CPT 21µM
CCCCC(=O)Nc1ccc(C(=O)N2CCCC(C(=O)OCC)C2)cc1 (stereo not drawn)	none
O=C1c2ccccc2-c2onc3ccc(NCCCn4ccnc4)c1c23	TDP1 cell noCPT inconclusive, TDP1 cell CPT 15µM
O=C(/C=C/c1c(F)cccc1Cl)Nc1nc2ccccc2[nH]1	TDP1 cell noCPT inconclusive
O=C1CCCN1C(=O)COc1ccccc1[N+](=O)[O-]	none (no result: ClpP mod)
Cc1cc(C)cc(Nc2ccc(C(=O)O)cc2N)c1	ClpP mod 28µM
C=CCN(C(=O)CSc1nc2c(sc3ccccc32)c(=O)n1CCN(CC)CC)c1ccccc1	TDP1 cell noCPT 16.4µM, TDP1 cell CPT 18.4µM
COc1cccc(C(=O)Oc2c(Sc3ccc(C)cc3)c(C)nn2C(C)(C)C)c1OC	TDP1 cell noCPT 23µM, TDP1 cell CPT 16µM
CC1CCCN(c2nc(-c3cccnc3)nc3scc(-c4ccccc4)c23)C1 (stereo not drawn)	ClpP mod 14µM, TDP1 cell noCPT 18µM, TDP1 cell CPT inconclusive
CCSc1nnc2c(n1)OC(c1ccc(OC)c(OC)c1)N(C(C)=O)c1ccccc1-2 (stereo not drawn)	none (no result: TDP1 inh)
COc1ccc(CNC(=O)Cn2c(-c3ccccc3)cc(C(C)=O)c2C)cc1OC	TDP1 cell noCPT inconclusive, TDP1 cell CPT 10.3µM
Cc1ccc(-c2noc(CCCC(=O)N3CCOCC3)n2)cc1	none
Cc1ccc(C(=O)N(C)CCOc2ccccc2)cc1S(=O)(=O)N1CCCCC1	TDP1 cell noCPT inconclusive, TDP1 cell CPT 18µM
Cc1ccnc(NC(=O)CCc2c[nH]c3ccccc23)c1	none
COc1cccc(CNC(=O)c2ccc(CS(=O)Cc3ccccc3Cl)o2)c1 (stereo not drawn)	TDP1 cell noCPT inconclusive, TDP1 cell CPT inconclusive (no result: TDP1 inh)
CCOc1ccc(NC(=O)c2cc(OC)nc3ccccc23)cc1	TDP1 cell noCPT 0.58µM, TDP1 cell CPT 0.52µM (no result: ClpP mod, TDP1 inh)
CC(NC(=O)/C(C#N)=C1\N=C(NC(=O)c2cccs2)c2ccccc21)c1ccccc1 (stereo not drawn)	TDP1 cell noCPT 16µM, TDP1 cell CPT inconclusive
Cc1ccc(C)c(S(=O)(=O)N2CCN(C(=O)[C@@H](NC(=O)c3ccc(F)cc3)C(C)C)CC2)c1	TDP1 cell noCPT 21µM, TDP1 cell CPT inconclusive
CC1CCCCN1C(=O)c1ccc(C(=O)c2ccccc2)cc1 (stereo not drawn)	TDP1 cell noCPT 15µM, TDP1 cell CPT inconclusive
C=CCn1c(SCC(=O)c2c(N)n(CCC)c(=O)n(C)c2=O)nnc1-c1ccncc1	none (no result: ClpP mod)
CC#CCN1c2ccccc2[C@]23C[C@@H](C(=O)OC)N(C(=O)NCCBr)C2=NC(C(=O)OC)=C(C(=O)OC)[C@H]13	none (no result: TDP1 inh)
COc1ccc(NC(=O)c2cc3c(CO)cnc(C)c3oc2=Nc2cccc(C)c2)c(OC)c1	TDP1 cell noCPT 4.1µM, TDP1 cell CPT inconclusive (no result: ClpP mod, TDP1 inh)
CCC(=O)NC(=S)Nc1ccc(NC(=O)c2ccco2)cc1	none (no result: ClpP mod)
CCN1CCN(c2ccc(NC(=O)c3ccc(Br)o3)cc2)CC1	none
CC12CCC3c4ccc(O)cc4CCC3C1CCC2=O (stereo not drawn)	none
CCOc1cc(S(=O)(=O)NCc2ccncc2)c(C)cc1C	none (no result: ClpP mod)
Cc1cc(S(=O)(=O)NCc2ccncc2)c(C)cc1Br	TDP1 cell noCPT 5.8µM, TDP1 cell CPT 8.2µM
OC(CNC1CCCCC1)COCCOc1ccc(Br)cc1 (stereo not drawn)	TDP1 cell noCPT 23µM, TDP1 cell CPT 13µM
COC(=O)c1nn(-c2ccc(OC)cc2)c(=O)c2c(N)sc(C)c12	TDP1 cell noCPT 16.4µM, TDP1 cell CPT 23.1µM
COc1ccc2c(c1)CC(C(=O)Nc1cc(Cl)ccc1C)CO2 (stereo not drawn)	TDP1 cell noCPT inconclusive, TDP1 cell CPT inconclusive
CCn1c(SCc2nc(-c3cccs3)no2)nnc1-c1c[nH]c2ccccc12	TDP1 cell noCPT 23.1µM, TDP1 cell CPT inconclusive
